Results: ChEMBL document CHEMBL2218924, “A broad activity screen in support of a chemogenomic map for kinase signalling research and drug discovery” (Biochem J, 2013)

Legend:
[1] = molecular target: Mitogen-activated protein kinase 10 (Homo sapiens) (UniProt P53779); details: at 10 µM
[2] = molecular target: Vascular endothelial growth factor receptor 2 (Homo sapiens) (UniProt P35968); details: at 1 µM
[3] = molecular target: Vascular endothelial growth factor receptor 2 (Homo sapiens) (UniProt P35968); details: at 10 µM
[4] = molecular target: LIM domain kinase 1 (Homo sapiens) (UniProt P53667); details: at 1 µM
Chain of LIM domain kinase 1 (Homo sapiens) (P53667 whole entry, looked up, the tested form may be a part): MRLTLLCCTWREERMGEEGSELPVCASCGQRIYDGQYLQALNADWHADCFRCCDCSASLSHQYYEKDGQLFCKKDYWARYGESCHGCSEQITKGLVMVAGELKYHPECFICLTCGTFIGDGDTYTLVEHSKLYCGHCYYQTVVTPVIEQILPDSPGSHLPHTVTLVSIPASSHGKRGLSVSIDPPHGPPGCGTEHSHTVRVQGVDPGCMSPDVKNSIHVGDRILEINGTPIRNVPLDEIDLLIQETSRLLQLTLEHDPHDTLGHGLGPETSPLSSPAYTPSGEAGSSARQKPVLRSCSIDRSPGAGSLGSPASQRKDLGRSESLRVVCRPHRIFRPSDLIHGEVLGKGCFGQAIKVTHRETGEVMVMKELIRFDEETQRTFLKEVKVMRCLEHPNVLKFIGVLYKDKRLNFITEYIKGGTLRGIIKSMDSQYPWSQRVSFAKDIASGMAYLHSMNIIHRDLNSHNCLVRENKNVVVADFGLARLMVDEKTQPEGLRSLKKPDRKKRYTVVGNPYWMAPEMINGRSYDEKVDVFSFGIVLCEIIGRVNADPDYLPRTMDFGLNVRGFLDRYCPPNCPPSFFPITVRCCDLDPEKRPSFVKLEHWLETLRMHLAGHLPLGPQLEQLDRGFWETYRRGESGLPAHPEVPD

[5] = molecular target: LIM domain kinase 1 (Homo sapiens) (UniProt P53667); details: at 10 µM
[6] = molecular target: T1, Serine/threonine-protein kinase STK11 (Homo sapiens) (UniProt Q15831); details: at 1 µM
T1 sequence (whole entry): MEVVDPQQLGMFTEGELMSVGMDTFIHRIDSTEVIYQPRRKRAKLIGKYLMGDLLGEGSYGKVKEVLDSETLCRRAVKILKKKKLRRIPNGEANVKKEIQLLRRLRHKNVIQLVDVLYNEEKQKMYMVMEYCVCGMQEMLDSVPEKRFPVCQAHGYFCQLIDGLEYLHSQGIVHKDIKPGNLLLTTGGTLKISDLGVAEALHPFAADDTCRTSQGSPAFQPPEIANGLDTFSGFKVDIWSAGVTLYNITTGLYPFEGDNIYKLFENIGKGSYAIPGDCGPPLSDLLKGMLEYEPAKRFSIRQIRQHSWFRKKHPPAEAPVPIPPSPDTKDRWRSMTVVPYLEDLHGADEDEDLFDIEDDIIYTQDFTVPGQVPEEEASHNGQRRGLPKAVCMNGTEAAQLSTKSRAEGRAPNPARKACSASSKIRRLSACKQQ

[7] = molecular target: T1, Serine/threonine-protein kinase STK11 (Homo sapiens); details: at 10 µM
[8] = molecular target: Serine/threonine-protein kinase 10 (Homo sapiens) (UniProt O94804); details: at 1 µM
Chain of Serine/threonine-protein kinase 10 (Homo sapiens) (O94804 whole entry, looked up): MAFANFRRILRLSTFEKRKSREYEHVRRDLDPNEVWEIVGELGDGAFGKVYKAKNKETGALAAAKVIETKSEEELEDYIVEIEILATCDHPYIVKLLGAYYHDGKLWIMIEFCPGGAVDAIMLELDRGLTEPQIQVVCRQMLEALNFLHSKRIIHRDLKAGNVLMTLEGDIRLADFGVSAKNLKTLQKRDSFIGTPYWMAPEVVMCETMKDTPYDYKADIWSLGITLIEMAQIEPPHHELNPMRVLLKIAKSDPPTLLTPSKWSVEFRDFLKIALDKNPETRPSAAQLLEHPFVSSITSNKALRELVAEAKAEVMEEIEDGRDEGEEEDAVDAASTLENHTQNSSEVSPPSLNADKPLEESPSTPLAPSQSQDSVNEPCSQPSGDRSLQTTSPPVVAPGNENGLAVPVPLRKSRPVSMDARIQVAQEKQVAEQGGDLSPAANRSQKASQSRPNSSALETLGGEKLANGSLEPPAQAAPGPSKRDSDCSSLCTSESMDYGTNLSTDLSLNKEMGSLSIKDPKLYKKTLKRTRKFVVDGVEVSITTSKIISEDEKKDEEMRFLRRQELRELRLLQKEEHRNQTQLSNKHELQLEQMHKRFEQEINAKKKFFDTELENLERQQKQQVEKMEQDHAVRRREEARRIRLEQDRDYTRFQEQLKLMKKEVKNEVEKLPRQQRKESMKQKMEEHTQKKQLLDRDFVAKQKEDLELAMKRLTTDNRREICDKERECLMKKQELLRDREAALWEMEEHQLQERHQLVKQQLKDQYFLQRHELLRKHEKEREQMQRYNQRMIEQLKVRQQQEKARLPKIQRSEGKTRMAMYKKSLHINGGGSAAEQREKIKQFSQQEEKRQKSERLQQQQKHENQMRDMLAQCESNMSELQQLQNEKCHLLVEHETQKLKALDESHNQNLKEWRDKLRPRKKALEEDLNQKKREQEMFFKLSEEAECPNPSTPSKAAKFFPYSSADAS

[9] = molecular target: Serine/threonine-protein kinase 10 (Homo sapiens) (UniProt O94804); details: at 10 µM
[10] = molecular target: Tyrosine-protein kinase Lck (Homo sapiens) (UniProt P06239); details: at 1 µM
Chain of Tyrosine-protein kinase Lck (Homo sapiens) (P06239 2-509 limits assumed): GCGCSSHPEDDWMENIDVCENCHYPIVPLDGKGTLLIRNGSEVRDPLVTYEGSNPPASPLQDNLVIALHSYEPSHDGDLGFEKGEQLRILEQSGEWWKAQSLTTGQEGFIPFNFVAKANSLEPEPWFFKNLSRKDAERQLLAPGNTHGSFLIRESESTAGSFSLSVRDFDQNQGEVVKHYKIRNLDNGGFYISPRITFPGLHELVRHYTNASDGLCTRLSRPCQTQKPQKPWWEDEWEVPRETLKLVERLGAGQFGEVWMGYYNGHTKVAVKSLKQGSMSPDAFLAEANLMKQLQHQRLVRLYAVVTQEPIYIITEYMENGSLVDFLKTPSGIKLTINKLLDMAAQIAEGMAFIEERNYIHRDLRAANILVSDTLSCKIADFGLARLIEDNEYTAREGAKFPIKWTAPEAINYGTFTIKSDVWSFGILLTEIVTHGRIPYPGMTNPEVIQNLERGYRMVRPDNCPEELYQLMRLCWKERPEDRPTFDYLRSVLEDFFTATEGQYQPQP

[11] = molecular target: Tyrosine-protein kinase Lck (Homo sapiens) (UniProt P06239); details: at 10 µM
[12] = molecular target: Tyrosine-protein kinase Lck (Homo sapiens) (UniProt P06239); details: at 1 µM; remark: listed apart in the source
[13] = molecular target: Tyrosine-protein kinase Lck (Homo sapiens) (UniProt P06239); details: at 10 µM; remark: listed apart in the source
[14] = molecular target: Tyrosine-protein kinase Lyn (Homo sapiens) (UniProt P07948); details: at 1 µM
Chain of Tyrosine-protein kinase Lyn (Homo sapiens) (P07948 2-512 limits assumed): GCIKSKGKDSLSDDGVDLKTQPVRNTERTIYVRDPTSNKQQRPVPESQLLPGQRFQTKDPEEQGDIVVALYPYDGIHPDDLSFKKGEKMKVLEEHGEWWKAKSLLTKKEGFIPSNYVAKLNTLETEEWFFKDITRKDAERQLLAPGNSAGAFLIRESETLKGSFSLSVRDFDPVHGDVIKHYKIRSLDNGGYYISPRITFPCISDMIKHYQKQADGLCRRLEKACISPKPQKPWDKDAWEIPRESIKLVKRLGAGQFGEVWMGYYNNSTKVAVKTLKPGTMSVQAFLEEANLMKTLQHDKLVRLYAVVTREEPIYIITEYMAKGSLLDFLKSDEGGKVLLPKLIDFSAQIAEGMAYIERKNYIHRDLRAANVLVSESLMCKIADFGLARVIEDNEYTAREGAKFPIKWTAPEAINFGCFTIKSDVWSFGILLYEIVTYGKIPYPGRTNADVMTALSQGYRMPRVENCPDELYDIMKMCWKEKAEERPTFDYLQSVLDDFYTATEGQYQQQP

[15] = molecular target: Tyrosine-protein kinase Lyn (Homo sapiens) (UniProt P07948); details: at 10 µM
[16] = molecular target: Mitogen-activated protein kinase 3 (Homo sapiens) (UniProt P27361); details: at 1 µM
[17] = molecular target: Mitogen-activated protein kinase 3 (Homo sapiens) (UniProt P27361); details: at 10 µM
[18] = molecular target: Mitogen-activated protein kinase 1 (Homo sapiens) (UniProt P28482); details: at 1 µM
[19] = molecular target: Mitogen-activated protein kinase 1 (Homo sapiens) (UniProt P28482); details: at 10 µM
[20] = molecular target: MAP kinase-activated protein kinase 2 (Homo sapiens) (UniProt P49137); details: at 1 µM
Chain of MAP kinase-activated protein kinase 2 (Homo sapiens) (P49137 whole entry, looked up): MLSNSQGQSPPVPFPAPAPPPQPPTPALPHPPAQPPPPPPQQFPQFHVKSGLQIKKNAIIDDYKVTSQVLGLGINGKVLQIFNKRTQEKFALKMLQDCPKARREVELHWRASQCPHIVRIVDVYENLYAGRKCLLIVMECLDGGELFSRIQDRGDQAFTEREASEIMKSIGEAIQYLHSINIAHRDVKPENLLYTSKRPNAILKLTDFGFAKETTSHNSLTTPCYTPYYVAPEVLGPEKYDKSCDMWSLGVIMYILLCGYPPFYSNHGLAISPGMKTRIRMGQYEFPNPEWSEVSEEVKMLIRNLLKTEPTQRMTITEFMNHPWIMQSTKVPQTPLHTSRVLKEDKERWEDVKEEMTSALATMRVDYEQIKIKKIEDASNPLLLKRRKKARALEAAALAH

Chain of Mitogen-activated protein kinase 10 (Homo sapiens) (P53779 whole entry): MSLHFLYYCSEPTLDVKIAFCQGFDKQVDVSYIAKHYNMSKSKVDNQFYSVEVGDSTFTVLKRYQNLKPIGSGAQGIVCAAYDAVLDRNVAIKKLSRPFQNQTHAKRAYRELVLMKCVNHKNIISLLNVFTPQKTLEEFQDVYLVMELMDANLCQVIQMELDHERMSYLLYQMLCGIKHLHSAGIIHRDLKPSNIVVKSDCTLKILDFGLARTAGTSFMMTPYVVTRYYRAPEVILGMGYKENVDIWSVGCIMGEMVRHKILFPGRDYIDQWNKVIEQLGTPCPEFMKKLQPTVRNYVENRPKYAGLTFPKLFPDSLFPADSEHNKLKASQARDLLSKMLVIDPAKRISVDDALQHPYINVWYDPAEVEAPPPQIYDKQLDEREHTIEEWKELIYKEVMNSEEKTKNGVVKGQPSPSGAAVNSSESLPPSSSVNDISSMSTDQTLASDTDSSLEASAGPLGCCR
Chain of Vascular endothelial growth factor receptor 2 (Homo sapiens) (P35968 whole entry, the tested form may be a part): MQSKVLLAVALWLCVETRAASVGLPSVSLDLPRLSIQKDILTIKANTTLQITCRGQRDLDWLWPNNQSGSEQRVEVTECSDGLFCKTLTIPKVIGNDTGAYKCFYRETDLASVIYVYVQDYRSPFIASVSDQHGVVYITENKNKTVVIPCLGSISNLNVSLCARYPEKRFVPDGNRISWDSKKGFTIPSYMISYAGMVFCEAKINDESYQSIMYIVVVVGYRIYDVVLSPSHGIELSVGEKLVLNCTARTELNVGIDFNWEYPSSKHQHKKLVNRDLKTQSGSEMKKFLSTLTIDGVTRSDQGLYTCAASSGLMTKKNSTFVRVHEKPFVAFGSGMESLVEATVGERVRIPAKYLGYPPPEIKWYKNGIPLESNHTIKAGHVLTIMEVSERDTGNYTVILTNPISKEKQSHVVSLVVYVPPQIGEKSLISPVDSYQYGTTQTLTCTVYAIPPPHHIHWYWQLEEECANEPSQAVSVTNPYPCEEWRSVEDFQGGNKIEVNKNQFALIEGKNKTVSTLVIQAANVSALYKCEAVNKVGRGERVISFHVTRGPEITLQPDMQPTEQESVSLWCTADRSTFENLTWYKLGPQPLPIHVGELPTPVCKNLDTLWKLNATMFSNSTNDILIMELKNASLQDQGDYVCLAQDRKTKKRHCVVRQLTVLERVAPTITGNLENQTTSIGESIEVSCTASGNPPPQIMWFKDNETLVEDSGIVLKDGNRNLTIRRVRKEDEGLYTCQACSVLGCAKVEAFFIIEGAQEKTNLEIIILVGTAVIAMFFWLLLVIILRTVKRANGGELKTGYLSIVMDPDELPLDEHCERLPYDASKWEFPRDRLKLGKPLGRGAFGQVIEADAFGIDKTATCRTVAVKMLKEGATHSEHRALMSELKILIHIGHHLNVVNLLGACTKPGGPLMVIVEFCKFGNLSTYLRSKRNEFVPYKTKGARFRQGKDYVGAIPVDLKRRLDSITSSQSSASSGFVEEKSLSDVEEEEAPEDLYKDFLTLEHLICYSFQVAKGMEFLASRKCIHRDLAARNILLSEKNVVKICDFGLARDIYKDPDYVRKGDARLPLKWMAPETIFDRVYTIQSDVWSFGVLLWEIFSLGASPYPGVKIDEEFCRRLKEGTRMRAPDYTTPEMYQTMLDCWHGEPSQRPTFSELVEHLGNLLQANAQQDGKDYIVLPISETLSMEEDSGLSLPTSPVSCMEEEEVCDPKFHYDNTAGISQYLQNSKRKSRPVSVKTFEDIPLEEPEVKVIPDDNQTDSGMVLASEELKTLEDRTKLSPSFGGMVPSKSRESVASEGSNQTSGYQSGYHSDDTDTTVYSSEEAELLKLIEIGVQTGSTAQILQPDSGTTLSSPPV

Structure (SMILES)	residual activity [1] [%]	residual activity [2] [%]	residual activity [3] [%]	residual activity [4] [%]	residual activity [5] [%]	residual activity [6] [%]	residual activity [7] [%]	residual activity [8] [%]	residual activity [9] [%]	residual activity [10] [%]	residual activity [11] [%]	residual activity [12] [%]	residual activity [13] [%]	residual activity [14] [%]	residual activity [15] [%]	residual activity [16] [%]	residual activity [17] [%]	residual activity [18] [%]	residual activity [19] [%]	residual activity [20] [%]
Ic1cccc(CSc2nnc(-c3ccncc3)o2)c1	68	77	65	84	75	96	94	104	95	58	66	82	87	63	47	82	82	111	83	77
Nc1ccc2ncnc(NCCc3ccc(Oc4ccccc4)cc3)c2c1	80	79	53	106	80	105	94	92	75	76	45	83	20	24	11	122	74	104	86	70
COc1ccc(C(=O)Nc2sc3c(c2C(N)=O)CCCC3)cc1OC	69	71	75	102	86	104	105	100	87	100	103	88	84	69	46	97	86	111	109	70
CC(=O)O/N=C1\C(=C2\C(=O)Nc3cc(Br)ccc32)Nc2ccccc21	61	67	5	83	50	98	92	53	46	16	13	63	26	12	4	98	102	105	93	87
Nc1n[nH]c2nnc(-c3c(-c4ccccc4)nn4ccccc34)cc12	0	86	59	82	85	91	94	80	29	88	58	94	68	66	33	21	3	68	13	102
CCOc1cc2ncnc(Nc3cccc(Br)c3)c2cc1OCC	11	54	13	107	49	98	94	23	10	39	4	26	8	3	1	90	55	106	77	73
CC(C)n1cnc2c(NCc3ccccc3)nc(NCCCO)nc21	58	98	93	92	88	105	101	102	96	89	70	87	86	53	38	87	92	100	90	72
CC[n+]1c(/C=C/N(C)c2ccccc2)n(-c2ccccc2)c2ccc(-c3nc4ccccc4s3)cc21	93	109	87	124	96	98	104	107	92	133	322	92	65	73	73	111	96	105	100	95
c1ccc(-c2n[nH]cc2-c2ccnc3ccccc23)nc1	52	57	23	90	74	96	94	90	93	123	71	91	66	90	24	88	83	96	109	101
Nc1cccc(-c2cc3c(Oc4cccc(O)c4)ncnc3[nH]2)c1	57	5	2	14	4	67	11	34	9	3	7	4	0	2	-1	–	–	120	83	71
Cn1nc2c3c(cccc31)C(=O)c1ccccc1-2	9	84	45	86	80	102	84	73	68	–	93	106	86	89	50	83	96	–	97	77
Cn1cnc2cc3c(Nc4cccc(Br)c4)ncnc3cc21	9	49	19	105	57	101	99	31	10	42	24	41	34	8	2	103	85	107	95	108
C[C@@H](N)[C@H]1CC[C@H](C(=O)Nc2ccncc2)CC1	86	113	108	–	89	97	96	–	59	–	–	–	–	99	100	113	109	102	105	–
COc1ccc(OC)c2c(=S)c3ccccc3[nH]c12	65	88	97	93	88	97	95	94	89	101	101	103	92	80	84	97	112	111	101	102
CN(C)CCCn1cc(C2=C(c3c[nH]c4ccccc34)C(=O)NC2=O)c2ccccc21	101	61	14	117	73	105	102	33	15	109	49	80	43	79	22	–	–	–	–	108
O=C(Nc1cccc(Nc2cc(Nc3cccc(C(F)(F)F)c3)ncn2)c1)C1CC1	52	96	75	87	31	102	96	92	57	72	29	85	81	62	18	96	85	102	103	89
O=C1Nc2ccc(Br)cc2/C1=C\c1cc2c([nH]1)CCCC2	–	12	4	–	–	97	99	74	76	–	–	–	–	21	22	–	–	104	106	108
O=C1Nc2ccccc2/C1=C1/Nc2ccccc2/C1=N\OCCC(O)CO (configuration not stated)	20	3	1	42	33	30	3	62	70	4	5	5	8	4	-1	–	–	108	–	78
Cc1cccc(-c2[nH]c(C(C)(C)C)nc2-c2ccc3c(c2)OCO3)n1	85	101	79	–	95	102	101	87	106	146	86	95	92	91	76	90	94	105	–	92
O=C1NC(=O)c2c1c1c3ccccc3[nH]c1c1[nH]c3cc(Br)ccc3c21	67	70	58	99	76	96	100	98	95	79	62	95	95	72	69	103	104	111	99	98
N#CCCc1ccc2c(c1)-c1[nH]c3ccc([N+](=O)[O-])cc3c1CC(=O)N2	43	30	13	–	–	–	–	57	58	14	13	24	23	5	0	58	34	–	51	57
c1ccc2c(-c3ccncc3)c[nH]c2c1	–	100	78	98	64	100	90	86	54	102	79	94	101	105	91	77	87	101	99	90
COc1cc2ncnc(Nc3ccc(Oc4ccccc4)cc3)c2cc1OC	148	49	7	78	34	102	93	–	–	0	-1	-2	0	1	1	83	113	96	94	95
c1ccc(-c2n[nH]c3c2oc2ccccc23)cc1	32	5	3	88	64	–	–	92	70	–	–	–	–	68	30	86	80	–	–	–
O=Nc1c(-c2c(O)[nH]c3ccccc23)[nH]c2ccccc12	-2	4	1	61	21	83	44	66	71	13	6	22	17	8	2	114	101	104	103	101
CC(=O)c1ccc(N2CCOCC2)cc1O	85	106	91	104	83	97	–	102	90	–	–	–	–	105	98	91	89	–	–	100
Cc1cc2ncc(-c3ccccc3)nc2cc1C	70	92	79	109	93	108	99	89	93	–	97	91	101	74	75	87	86	100	100	–
O=C1NC(=O)/C(=C/c2ccc3c(c2)OC(F)(F)O3)S1	83	105	97	110	88	102	94	89	89	125	128	87	91	100	65	90	77	104	107	93
N#Cc1cnc2cnc(NCc3cccnc3)cc2c1Nc1ccc(F)c(Cl)c1	80	–	76	42	27	–	–	96	93	68	20	14	7	–	1	–	75	–	–	51
O=C1NC(=O)c2cc(Nc3ccc(F)cc3)c(Nc3ccc(F)cc3)cc21	–	99	61	100	91	102	93	89	32	103	26	77	44	35	7	79	57	103	99	90
